Assay outcomes (PubChem)
An excerpt weighted towards active compounds, which were near 0.17% of everything screened.
B2AR arrestin = beta2AR (human) beta-arrestin recruitment activity | P07550 | beta-arrestin recruitment to beta2AR, cell-based reporter | Potency, µM (highest dose often 46.1 µM), usual class: activators | 0.02% of 330,000 active; further: nearly all actives have a fitted effect of over 65% in size
Target sequence (P07550 whole entry, looked up): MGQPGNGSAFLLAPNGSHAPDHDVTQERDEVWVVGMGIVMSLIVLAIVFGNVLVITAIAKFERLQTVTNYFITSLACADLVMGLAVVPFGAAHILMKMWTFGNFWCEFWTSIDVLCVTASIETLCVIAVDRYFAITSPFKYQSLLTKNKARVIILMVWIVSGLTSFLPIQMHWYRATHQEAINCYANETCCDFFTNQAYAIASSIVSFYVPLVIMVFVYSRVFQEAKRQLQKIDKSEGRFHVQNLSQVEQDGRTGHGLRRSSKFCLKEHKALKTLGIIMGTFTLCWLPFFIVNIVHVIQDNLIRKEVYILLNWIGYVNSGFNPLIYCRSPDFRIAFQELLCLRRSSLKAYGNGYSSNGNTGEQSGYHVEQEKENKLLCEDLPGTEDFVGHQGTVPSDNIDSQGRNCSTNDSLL
Pin1 inh = blocks the human prolyl isomerase Pin1; Q13526; Pin1 FP peptide displacement, HiFluor488, 10 min; Potency, µM (highest dose often 115 µM), actives largely listed as inhibitors; 0.009% of 390,000 active; AID 504891; active means well fitted inhibition curve with a large enough effect in the polarisation, with a control signal flat, not every such curve was filed as active; inconclusive means small, poorly fitted or top-dose-only effect, or effect the other way, or a change in a side signal; inactive means no such curve, though single readings can be large or run the other way; the % refers to the polarisation
Target sequence (Q13526 whole entry, looked up): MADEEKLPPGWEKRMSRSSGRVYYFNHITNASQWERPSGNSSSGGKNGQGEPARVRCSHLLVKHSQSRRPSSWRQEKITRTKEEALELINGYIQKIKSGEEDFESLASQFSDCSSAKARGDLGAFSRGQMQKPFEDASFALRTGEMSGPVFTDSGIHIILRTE
Anesthetic bind = binds horse apoferritin like a general anesthetic | P02791 | apoferritin/1-aminoanthracene competitive binding, fluorescence | Potency, µM (highest dose often 77.5 µM), actives largely listed as inhibitors | 0.074% of 350,000 active | AID 485281; further: nearly all actives have a fitted effect of over 20% in size
Target sequence (P02791 2-175 limits assumed): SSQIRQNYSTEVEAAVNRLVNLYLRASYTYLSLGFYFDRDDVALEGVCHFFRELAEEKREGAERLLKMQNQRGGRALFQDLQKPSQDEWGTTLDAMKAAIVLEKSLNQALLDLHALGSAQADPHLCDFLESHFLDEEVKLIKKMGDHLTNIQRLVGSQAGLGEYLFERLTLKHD
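Read-out: endpoint 1-AMA fluorescence, excitation 380 nm and emission 535 nm, after compounds sit 10 min at room temperature with 10 uM horse-spleen apoferritin in 50% saturated 1-AMA/PBS. Values come from four-parameter Hill fits.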
Glioma ERSR ind = ER stress response induction in glioma; U87-MG GRP78 promoter luciferase reporter, 16 h; Potency, µM, hits mostly activators; 0.02% of 420,000 active; further: series mostly up to about 76 µM; nearly all actives have a fitted effect of over 35% in size
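ERSR induction read as luciferase luminescence (Bright-Glo, 10 min at room temperature) in stably transfected human U87-MG glioma cells exposed to compounds for 16 h, using GRP78 as sensor.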
RGS4 inhibitor = inhibitors of human regulator of G protein signaling 4; P49798; Transcreener GDP fluorescence polarization, RGS4-accelerated GTP hydrolysis; Potency, µM (highest dose often 114 µM), hits mostly inhibitors; 0.039% of 390,000 active; AID 504845; further: nearly all actives have a fitted effect of over 75% in size
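MLSMR compounds (23 nl, pin-transferred) preincubated 10 min at room temperature with a 500nM (2x) first reagent, then RGS4 at 900nM (2x) plus Transcreener GDP mix added; fluorescence polarization (620/688 nm) read before and after 90 min at 30 °C.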
Mm-Cpn inhibitor = inhibitors of Methanococcus maripaludis chaperonin TRiC (MmCpn); 0.031% of 330,000 active; Potency, µM (doses to about 76.9 µM), actives largely listed as inhibitors; AID 504842; purified Mm-Cpn ATPase, ADP Transcreener TR-FRET; further: nearly all actives have a fitted effect of over 80% in size
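25 nM Mm-CPN + cpd, 10 min 37°C; + 10 uM ATP, 30 min 37°C; buffer 30 mM Tris pH 7.4, 100 mM KCl, 5 mM MgCl2, 1 mM DTT; Transcreener ADP HTRF detection 30 min RT.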
Of the large screens only hits and unclear results are named; the others gave an inactive call; ! = not active in a repeat. Unless noted, the call rests on the fitted dose curve; in most records, active means well fitted curve in the direction sought with a large enough effect; inconclusive means small, poorly fitted or top-dose-only effect, or another doubt; inactive means no such curve, though single readings can be large; an effect the other way counts as inactive or inconclusive.

C=CCC1(O)CCC2C3CCC4=CC(=O)CCC4=C3C=CC21C (stereo not given)	none (no result: B2AR arrestin, Pin1 inh, Anesthetic bind, RGS4 inhibitor, Mm-Cpn inhibitor)
CCOC(=O)Nc1ccc(NCc2ccc(F)cc2)nc1N	Pin1 inh inconclusive, RGS4 inhibitor 8.43µM (no result: Anesthetic bind)
N[C@@H](Cn1ccc(=O)n(Cc2ccc(C(=O)O)cc2)c1=O)C(=O)O	RGS4 inhibitor 8.44µM (no result: B2AR arrestin, Pin1 inh, Anesthetic bind, Mm-Cpn inhibitor)
O=C1[O][Sb-]23[O]C(=O)C([O]2)C2[O][Sb-]4([O]C(=O)C([O]4)C1[O]3)[O]C2=O	none (no result: B2AR arrestin, Pin1 inh, Anesthetic bind, RGS4 inhibitor, Mm-Cpn inhibitor)
CN(N=O)c1ccc(O)c(O)c1	RGS4 inhibitor 5.97µM (no result: B2AR arrestin, Pin1 inh, Anesthetic bind, Mm-Cpn inhibitor)
CN1CC[C@@]2(C)c3cc(O)ccc3N(C)C12 (stereo not given in full)	RGS4 inhibitor 21.2µM (no result: B2AR arrestin, Pin1 inh, Anesthetic bind, Mm-Cpn inhibitor)
Clc1cncc(N2CCNCC2)n1	RGS4 inhibitor 4.23µM (no result: B2AR arrestin, Pin1 inh, Mm-Cpn inhibitor)
CC1(C)CC/C(=C\c2ccc(Cl)cc2)C1(O)Cn1cncn1 (stereo not given)	none (no result: B2AR arrestin, Pin1 inh, Anesthetic bind, RGS4 inhibitor, Mm-Cpn inhibitor)
NC(=O)CI	RGS4 inhibitor 18.9µM (no result: B2AR arrestin, Pin1 inh, Anesthetic bind, Mm-Cpn inhibitor)
C[C@@H]1O[C@@H](O[C@H]2CC[C@@H](O[C@H]3[C@H](O)C[C@H](c4ccc5c(c4O)C(=O)C4=C(C5=O)[C@@]5(O)C(=O)C[C@](C)(O[C@H]6CC[C@H](O[C@H]7C=CC(=O)[C@H](C)O7)[C@H](C)O6)C[C@@]5(O)C=C4)O[C@@H]3C)O[C@H]2C)C=CC1=O	none (no result: B2AR arrestin, Pin1 inh, RGS4 inhibitor, Mm-Cpn inhibitor)
CCC(=O)O[C@@](Cc1ccccc1)(c1ccccc1)[C@H](C)CN(C)C	none (no result: B2AR arrestin, Pin1 inh, Anesthetic bind, RGS4 inhibitor, Mm-Cpn inhibitor)
CC1(O)CCC2C3CCC4=CC(=O)CCC4(C)C3(F)C(O)CC21C (stereo not given)	none (no result: B2AR arrestin, Pin1 inh, Anesthetic bind, RGS4 inhibitor, Mm-Cpn inhibitor)
S=C(S)N1CCCC1	RGS4 inhibitor 5.32µM! (no result: Anesthetic bind)
COc1ccc(CN2C(=O)NC(=O)/C(=C/c3ccc([N+](=O)[O-])s3)C2=O)cc1	Pin1 inh inconclusive, RGS4 inhibitor inconclusive
CC[C@H]1C(=O)OC[C@H]1Cc1cncn1C	none (no result: B2AR arrestin, Pin1 inh, RGS4 inhibitor, Mm-Cpn inhibitor)
CC12CCC(=O)CC1CCC1C2CCC2(C)C1CCC2(C)O (stereo not given)	none (no result: B2AR arrestin, Pin1 inh, Anesthetic bind, RGS4 inhibitor, Mm-Cpn inhibitor)
Cc1nn2c(=O)cc(N3CCNCC3)nc2s1	none (no result: B2AR arrestin, Anesthetic bind, Glioma ERSR ind, RGS4 inhibitor, Mm-Cpn inhibitor)
C=CCN1C(=O)NC(=O)/C(=C\c2ccc(-c3ccccc3[N+](=O)[O-])o2)C1=O	Anesthetic bind 39.8µM, RGS4 inhibitor inconclusive
CCC1C(=O)OCC1Cc1cncn1C (stereo not given)	RGS4 inhibitor 26.7µM! (no result: B2AR arrestin, Pin1 inh, Mm-Cpn inhibitor)
NCCc1cc(O)c(O)cc1O	Pin1 inh inconclusive, RGS4 inhibitor inconclusive (no result: B2AR arrestin, Mm-Cpn inhibitor)
Cc1ccc2c(c1)[C@]13CCCC[C@@H]1[C@@H](C2)N(C)CC3	none (no result: B2AR arrestin, Pin1 inh, Anesthetic bind, RGS4 inhibitor, Mm-Cpn inhibitor)
NC(N)=Nc1ccc2[nH]c3c(c2c1)C[C@@]1(O)[C@H]2Cc4ccc(O)c5c4[C@@]1(CCN2CC1CC1)[C@H]3O5	Pin1 inh inconclusive, RGS4 inhibitor 23.8µM, Mm-Cpn inhibitor inconclusive (no result: Anesthetic bind)
Oc1ccc2c3c1O[C@H]1c4[nH]c5c(c4C[C@@]4(O)[C@@H](C2)N(CC2CC2)CC[C@]314)C[C@]1(O)[C@H]2Cc3ccc(O)c4c3[C@@]1(CCN2CC1CC1)[C@@H]5O4	none (no result: B2AR arrestin, Pin1 inh, Anesthetic bind, RGS4 inhibitor, Mm-Cpn inhibitor)
CN1CC[C@]2(C)c3cc(O)ccc3N(C)[C@@H]12	none (no result: B2AR arrestin, Pin1 inh, RGS4 inhibitor, Mm-Cpn inhibitor)
Cc1c(N)nc([C@@H](CC(N)=O)NC[C@H](N)C(N)=O)nc1C(=O)N[C@H](C(=O)N[C@H](C)[C@H](O)[C@H](C)C(=O)N[C@@H](C(=O)NCCc1nc(-c2nc(C(=O)NCCC[S+](C)C)cs2)cs1)[C@H](C)O)[C@H](O[C@@H]1O[C@@H](CO)[C@@H](O)[C@H](O)[C@@H]1O[C@H]1O[C@H](CO)[C@H](O)[C@H](OC(N)=O)[C@@H]1O)c1cnc[nH]1	none (no result: B2AR arrestin, Pin1 inh, Anesthetic bind, RGS4 inhibitor, Mm-Cpn inhibitor)
CCC(=O)OC1[C@@H](N2CCCCC2)C[C@H]2[C@@H]3CC[C@H]4C[C@H](OC(C)=O)[C@@H](N5CCCCC5)C[C@]4(C)[C@H]3CC[C@]12C (stereo not given in full)	none (no result: B2AR arrestin, Pin1 inh, Anesthetic bind, RGS4 inhibitor, Mm-Cpn inhibitor)
NC(Cc1cc(O)c(O)cc1O)C(=O)O (stereo not given)	RGS4 inhibitor 2.99µM (no result: Pin1 inh, Anesthetic bind)
C=C1C(=O)O[C@@H]2C[C@@H](C)[C@@H]3C=CC(=O)[C@@]3(C)[C@@H](O)[C@H]12	RGS4 inhibitor 21.2µM
N.N.N.N.N.N.N.N.N.N.N.N.N.N.O.O.[Ru+4].[Ru+5].[Ru+5]	RGS4 inhibitor 18.9µM (no result: B2AR arrestin, Pin1 inh, Anesthetic bind, Mm-Cpn inhibitor)
OC12ONC(c3ccccn3)C1N1CCC2CC1 (stereo not given)	B2AR arrestin 18.4µM, Pin1 inh inconclusive
O=C1NC(=O)N(Cc2ccc(F)cc2)C(=O)/C1=C\c1ccc([N+](=O)[O-])s1	Pin1 inh 10µM, RGS4 inhibitor inconclusive
CCCOC(=O)Nc1ccc([As](=O)(O)O)cc1NC(=O)OCCC	none
CN1CCCCC1c1cccnc1 (stereo not given)	RGS4 inhibitor 37.7µM (no result: B2AR arrestin, Pin1 inh, Mm-Cpn inhibitor)
O=C(O)c1cc[c]([Hg][Cl])cc1	RGS4 inhibitor 6.7µM! (no result: Anesthetic bind)
CCN1/C(=C\C=C\C2=[N+](CC)c3ccccc3C2(C)C)C(C)(C)c2ccccc21	Pin1 inh inconclusive, Anesthetic bind 28.2µM
CCc1cc(OC)c(CC(C)N)cc1OC (stereo not given)	none (no result: B2AR arrestin, Pin1 inh, Anesthetic bind, RGS4 inhibitor, Mm-Cpn inhibitor)
N[C@@H](Cn1oc(=O)[nH]c1=O)C(=O)O	RGS4 inhibitor inconclusive (no result: B2AR arrestin, Mm-Cpn inhibitor)
